In PubChem BioAssay (NCATS):
Records with an inconclusive call do not appear. The source made the active and inactive calls. The call rests on the fitted dose curve; in most records, active means well fitted curve in either direction with a large enough effect (not every such curve was filed as active); inconclusive means small, poorly fitted or top-dose-only effect, or another doubt; inactive means flat fitted curve, though single readings scatter.

Experiment: Stat Signaling Pathway (AID 446);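 further: ME-180 cervical cancer cells given 40 pM IL-6 alongside compound; SIE-controlled beta-lactamase reporter measured as 460/530 nm FRET emission ratio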
Conditions: ME-180 (cervical carcinoma) SIE beta-lactamase reporter, IL-6 stimulated, 5 h; at 7.69 µM (top of the series) unless noted
Outline: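 Compound effects on IL-6-induced STAT reporter activity were measured in ME-180 cells. After overnight culture, cells were co-treated with 40 pM IL-6 for 5 hrs before beta-lactamase substrate loading at room temperature.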
On the % scale 0 is the no-effect control and ±100 the full control effect.

activity, negative = inhibition, inactive:
O=C(Nc1cccc(F)c1)N1CCC2(CC1)CCN(C(=O)c1csnn1)CC2 -9.77%
COC(=O)N1CCC2(CC1)CCN(c1ccccc1)CC2 7.52%
N#Cc1cccc(NC(=O)N2CCC3(CC2)CCN(C(=O)c2ccco2)CC3)c1 4.51%
O=C(c1cnccn1)N1CCC[C@@]2(CCN(c3ccncc3)C2)C1 5.94%
CS(=O)(=O)N1CCC2(CC1)CN(Cc1cc(C(F)(F)F)cc(C(F)(F)F)c1)C2 -3.12%
Cn1cccc1C(=O)N1CCC[C@@]2(CCN(Cc3cc(C(F)(F)F)cc(C(F)(F)F)c3)C2)C1 8.87%
N#Cc1ccc(CN2CCCC3(CCN(C(=O)c4cccc(F)c4)CC3)C2)cc1 -5.26%
COc1ccc(NC(=O)N2CC3(CCN(C(C)=O)CC3)C2)cc1 -0.267%
N#Cc1cccc(NC(=O)N2CCC3(CC2)CCN(C(=O)c2csnn2)CC3)c1 -0.506%
COc1ccccc1CN1CCC2(CC1)CCN(C(C)=O)CC2 0.91%
Cc1noc(C)c1C(=O)N1CCC2(CCN(C(=O)Nc3ccccc3)CC2)CC1 -7.75%
O=C(Oc1ccccc1)N1CCC2(CC1)CN(c1ccccc1)C2 -0.517%
COC(=O)N1CCC[C@@]2(CCN(C(c3ccccc3)c3ccccc3)C2)C1 3.94%
Cn1cccc1C(=O)N1CCC2(CC1)CCN(c1ccccc1)CC2 -1.51%
CC(=O)N1CCC2(CC1)CN(c1ccccn1)C2 -0.186%
CS(=O)(=O)N1CCC2(CC1)CN(c1cccc(-c3ccccc3)c1)C2 -14.9%
CC(C)CN1CC[C@@]2(CCCN(C(=O)c3cnccn3)C2)C1 4.96%
Cn1cccc1C(=O)N1CCC2(CCCN(c3ccccc3)C2)CC1 -6.3%
O=C(c1csnn1)N1CCC[C@@]2(CCN(Cc3nccs3)C2)C1 -2.25%
O=C(c1ccco1)N1CCC2(CC1)CN(Cc1cc(C(F)(F)F)cc(C(F)(F)F)c1)C2 2.41%
CC(C)NC(=O)N1CC[C@@]2(CCCN(C(=O)c3cc(C(F)(F)F)cc(C(F)(F)F)c3)C2)C1 -10.1%
COCC(=O)N1CCC[C@@]2(CCN(Cc3ccccc3OC)C2)C1 -1.88%
COc1ccccc1CN1CCCC2(CCN(S(C)(=O)=O)CC2)C1 6.82%
O=C(c1cc(C(F)(F)F)cc(C(F)(F)F)c1)N1CCC[C@@]2(CCN(Cc3ccncc3)C2)C1 -8.97%
Cc1cccc(CNc2ncnc3ccc(-c4cccc(C#N)c4)cc23)c1 -6.66%
O=C(c1ccncc1)N1CCC2(CC1)CCN(c1cccc(-c3ccccc3)c1)CC2 -12.5%
CS(=O)(=O)N1CCC2(CC1)CN(Cc1nccs1)C2 6.32%
c1ccc(-c2cccc(N3CC[C@@]4(CCCNC4)C3)c2)cc1 -6.03%
CC(=O)N1CCC2(CC1)CN(c1ccccc1)C2 10.3%
CC(C)CN1CC[C@@]2(CCCN(S(=O)(=O)c3ccccc3)C2)C1 -0.418%
Cc1noc(C)c1C(=O)N1CCC[C@@]2(CCN(Cc3ccccc3)C2)C1 3.42%
O=C(c1csnn1)N1CCC2(CC1)CN(c1ccccc1)C2 4.17%
COCC(=O)N1CCC[C@@]2(CCN(C(=O)Nc3cccc(F)c3)C2)C1 -1.05%
O=C(c1csnn1)N1CCC2(CC1)CN(c1ccccn1)C2 -1.49%
COc1ccc(C(=O)N2CCC3(CCN(C)CC3)CC2)cc1 2.9%
CS(=O)(=O)N1CCC2(CCCN(C(=O)Nc3cccc(C#N)c3)C2)CC1 1.15%
Cc1noc(C)c1C(=O)N1CCC2(CCN(Cc3cc(C(F)(F)F)cc(C(F)(F)F)c3)CC2)CC1 -0.996%
CC(C)NC(=O)N1CC2(CCN(C(=O)c3ccco3)CC2)C1 -2.76%
CC(=O)N1CCC2(CC1)CN(C(c1ccccc1)c1ccccc1)C2 -8.55%
COc1ccc(NC(=O)N2CC[C@@]3(CCCN(C(=O)c4csnn4)C3)C2)cc1 7.84%
